# Screens (PubChem)
# Rows were chosen to be rich in hits. Some 7.5% of all compounds tested hit in one or more screens of this group.
# FLuc counter – counter-screen for miR-21 project: firefly luciferase inhibitors or activators; P08659; purified FLuc, Km substrates, luminescence inhibition; Potency, µM (doses to about 57.5 µM), most hits filed as inhibitors; actives 6.9% (n = 360,000); AID 588342; also: nearly all actives have a fitted effect of over 55% in size
# Target sequence (P08659 whole entry, looked up): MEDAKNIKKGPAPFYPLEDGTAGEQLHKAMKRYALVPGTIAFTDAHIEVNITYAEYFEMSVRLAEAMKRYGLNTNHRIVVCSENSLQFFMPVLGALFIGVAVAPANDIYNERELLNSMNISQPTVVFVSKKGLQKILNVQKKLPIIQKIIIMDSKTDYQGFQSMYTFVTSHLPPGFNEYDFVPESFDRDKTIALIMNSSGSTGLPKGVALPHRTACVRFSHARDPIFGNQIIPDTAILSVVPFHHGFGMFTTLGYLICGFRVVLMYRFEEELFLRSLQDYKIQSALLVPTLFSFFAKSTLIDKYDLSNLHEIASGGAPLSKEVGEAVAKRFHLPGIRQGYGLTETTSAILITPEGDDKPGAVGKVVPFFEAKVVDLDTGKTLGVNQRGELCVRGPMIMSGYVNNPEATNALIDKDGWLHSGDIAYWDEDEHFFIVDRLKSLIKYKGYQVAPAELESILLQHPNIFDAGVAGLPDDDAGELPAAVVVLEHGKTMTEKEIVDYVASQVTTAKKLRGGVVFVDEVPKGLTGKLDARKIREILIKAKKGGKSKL
#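 Purified P. pyralis luciferase (10nM final) with 10uM D-luciferin and 10uM ATP (Km levels) in 50mM Tris acetate pH 7.5, 10mM Mg acetate, 0.01% Tween-20, 0.05% BSA; qHTS 6-point titration, ~60 µM downward; luminescence read.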
# NPC1 prom act – activators of NPC1 promoter. Huh7 NPC1 promoter luciferase reporter, 24 h. Potency, µM (series often up to 9.22 µM), actives largely listed as activators. actives 2.4% (n = 320,000); also: nearly all actives have a fitted effect of over 60% in size
#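 Stably transfected Huh7 (NPC1 promoter→luciferase), 1500 cells/well in Opti-MEM + 10% FBS, 2 h settle, then compound 24 h at 37 °C. Luminescence after 10 min with Amplite reagent.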
# Rab9 promoter act – activates the Rab9 promoter | Potency, µM (titrated, usually from 9.22 µM), most hits filed as activators | Huh7 Rab9 promoter-luciferase reporter, luminescence, 24 h | actives 2.8% (n = 320,000); also: nearly all actives have a fitted effect of over 60% in size
#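 Measured in stably transfected Huh7 cells bearing a Rab9 promoter–luciferase construct: 24 h compound treatment at 37 °C, followed by luminescence detection.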
# ELG1 genotox – inducers of genotoxicity in HEK293T ELG1-luciferase cells; HEK293T ELG1-luciferase reporter, luminescence, 16 h; actives 1.3% (n = 330,000); Potency, µM (doses to about 46 µM), usual class: activators; AID 504466; also: nearly all actives have a fitted effect of over 60% in size
#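 Reporter readout depends on ELG1 protein level, which increases with genetic stress. After 16 hr compound exposure at 37 °C, luciferase activity was quantified using ONE-Glo.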
# SMN2 splice up – increases expression of the SMN2 splice variant | HEK293 SMN2-luciferase splicing reporter, luminescence, 30-36 h | Potency, µM (titrated, usually from 46.1 µM), most hits filed as activators | actives 2.8% (n = 210,000) | AID 1458; also: nearly all actives have a fitted effect of over 55% in size
#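 HEK293 cells carry an SMN2 […]–luciferase reporter in which exon 7 inclusion puts luciferase in frame. Cells were plated 10-12 h before compound addition, then incubated 30-36 h at 37C. ONE-Glo luminescence was read; sodium butyrate at 4.5 mM final served as control.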
# Hits are given with their value; n = inactive; u = inconclusive; x = no result given. Calls follow the shape of the dose curve; as a rule, active = well fitted curve in the direction sought with a large enough effect; inconclusive = small, poorly fitted or top-dose-only effect, or another doubt; inactive = no such curve, though single readings can be large; an effect the other way counts as inactive or inconclusive.
SMILES,FLuc counter,NPC1 prom act,Rab9 promoter act,ELG1 genotox,SMN2 splice up
Fc1cccc(F)c1/C=C/c1ccc2ccccc2n1,0.27µM,u,4µM,0.58µM,x
CC(C)[C@H](CO)Nc1nc(Nc2ccc(Cl)c(C(=O)O)c2)c2ncn(C(C)C)c2n1,u,n,n,n,x
Cc1nc(C)c(-c2csc(Nc3ccc(N)cc3)n2)s1,10.7µM,u,n,n,x
Cc1c(O)ccc(/C=N/Nc2ncccc2[N+](=O)[O-])c1O,1.1µM,0.56µM,3.2µM,2.6µM,x
C/C(N)=C(/C#N)C(=O)COC(=O)c1cc2c(s1)CCC(C)C2 (configuration not stated),17µM,n,n,u,n
Cc1ccc(C)c(NC(=S)c2ccccn2)c1,17µM,n,n,n,n
COc1ccc(C)cc1NC(=O)CC(NC(C)=O)c1ccccc1 (configuration not stated),n,n,n,n,n
O=C(/C=C/c1ccco1)Nc1scc(-c2ccccc2)c1C(=O)O,4.8µM,0.45µM,0.5µM,u,x
Cc1ccc(C(=O)Nc2ccc(CN3CCS(=O)(=O)CC3)cc2)cc1C,19µM,u,u,n,x
Oc1ccc(O)c(-c2cnns2)c1,8.5µM,n,n,n,n
O=C(O)C(=O)Nc1nc(-c2ccc3c(c2)OCCO3)cs1,9.5µM,n,n,n,x
COc1ccc(-c2nnc(N)s2)cc1,17µM,n,n,u,n
N#Cc1ccsc1NC(=O)CN1CCN(c2ccccn2)CC1,n,n,n,n,n
CC(=O)c1ccc(NC(=O)N2C3CCC2CC(O)(c2cccnc2)C3)cc1 (configuration not stated),n,n,n,n,n
CC(OC(=O)c1ccc(O)cc1)C(=O)Nc1nc(-c2ccccc2)cs1 (configuration not stated),n,n,n,n,x
Cc1cc(N2CCN(C)CC2)nc2ccc(NC(=O)c3ccc(Br)o3)cc12,15.1µM,u,n,n,n
CC1(C)CC(NS(=O)(=O)c2ccccc2)CC(C)(C)N1,n,n,n,n,n
O=C(CSc1nnc2ccccn12)NCc1ccc2c(c1)OCO2,n,n,n,n,n
CCOc1ccc(/C=N/NC(=O)Nc2ccccc2)cc1,3.01µM,u,2.24µM,7.3µM,5.01µM
Cc1scc(C(=O)N/N=C/c2ccc(OC(C)C)cc2)c1C,6.75µM,n,u,u,u
O=S(=O)(Nc1cccc(-c2ccc(N3CCCCC3)nn2)c1)c1cccc(F)c1,2.4µM,x,x,x,x
O=C(COc1ccc2c(c1)OCO2)NCc1cccs1,x,x,x,n,x
O=C(O)c1ccc(N=NN2CCCC2)cc1,n,n,n,n,n
Cc1ccc(NC(=O)c2ncoc2-c2ccco2)cc1Cl,10.7µM,x,x,x,x
CCCCN(CCCC)CCCNC(=O)c1ccc2nc(N3CCCCC3)sc2c1,n,x,x,x,n
SMILES,FLuc counter,NPC1 prom act,Rab9 promoter act,ELG1 genotox,SMN2 splice up
CN(CC(O)COc1c(F)cc(Br)cc1F)C1CCCCC1 (configuration not stated),n,n,n,n,n
COCCn1c(C)cc(C(=O)CSc2nnc3ccccn23)c1C,1.35µM,u,u,0.581µM,u
COc1ccc(C=C2C(=O)c3ccccc3C2=O)cc1O,3.4µM,n,n,n,n
Cc1nc(N)nc2c1CCCC2,n,n,n,n,n
O=C(OCC(=O)c1ccc(Br)s1)c1ccc(O)cc1,x,x,x,n,x
CCN(CC)CCCNC(=O)CSc1nc2c(c(C(F)(F)F)n1)CCc1ccccc1-2,n,n,n,n,n
N#C/C(=C\c1ccccc1O)C(=O)Nc1ccccn1,4.78µM,n,n,n,x
CCOc1ccc(-c2cc(CCCC(=O)Nc3cc(OC)ccc3OC)no2)cc1,6µM,n,n,n,n
COc1ccc(C2C/C(=N\O)C(C)(C)O2)cc1 (configuration not stated),n,n,n,n,n
CN(C)S(=O)(=O)Oc1cccc(C(=O)Nc2ccc(Cl)cc2)c1,3.4µM,u,u,n,n
O=[N+]([O-])c1cccc2ccc(/C=C/c3ccc(Cl)cc3)nc12,u,u,u,n,x
CCc1ccc(NC(=O)c2cc(S(=O)(=O)N3CCCC3)c[nH]2)cc1,n,n,n,n,x
NC(=O)c1nsc(C(=O)N(c2ccccc2)C(C(=O)NCC2CCCO2)c2ccc(F)cc2)c1N (configuration not stated),n,n,n,n,x
CC(C)c1cc(C(=O)N/N=C/c2ccoc2)cs1,12µM,u,u,u,x
O=C1/C(=C\c2cccs2)N=C(c2cccs2)N1Nc1ccccc1,21µM,n,n,n,n
COc1ccccc1C1NC(=O)NC(C)=C1C(=O)OC1CCC(C)CC1 (configuration not stated),n,n,n,n,x
Cc1cc(/C=C(\C#N)C(=O)NCc2ccco2)c(C)n1-c1cccnc1,15.1µM,u,u,u,x
O=C(NNc1nc(-c2ccccc2)cs1)c1ccco1,u,n,n,n,n
Cc1ccc(-c2cc(C(=O)Nc3ccccc3C)c3ccccc3n2)o1,8.49µM,n,n,n,n
CCCSc1nnc2c(n1)OC(c1sccc1C)Nc1ccccc1-2 (configuration not stated),u,x,x,x,3.2µM
COc1cccc(-c2cc(C(=O)O)no2)c1,u,n,n,n,n
O=C(NCCn1ccc2ccccc21)c1ccc(Cl)cc1,21µM,x,x,x,13µM
COc1ccc(/C=N/NC(=O)c2ccccc2O)cc1Cn1cc(Cl)cn1,u,n,n,n,n
CC(C)CC(C(=O)O)N1C(=O)C2C3C=CC(C2C1=O)C1C(=O)N(C(CC(C)C)C(=O)O)C(=O)C31 (configuration not stated),n,n,n,n,x
Cc1c(-c2nc(-c3ccccc3F)no2)nnn1-c1cc(F)ccc1F,0.17µM,x,x,x,x
SMILES,FLuc counter,NPC1 prom act,Rab9 promoter act,ELG1 genotox,SMN2 splice up
Cc1c(-c2ccc(Br)cc2)nc2ccccn12,2.4µM,3.2µM,2.5µM,u,x
CCc1ccc(NC(=O)C2CCCN(S(=O)(=O)c3ccc4c(c3)oc(=O)n4C)C2)cc1 (configuration not stated),n,x,x,x,n
O=C(Nc1ccc(N2CCCCC2)c(Cl)c1)c1ncn[nH]1,6µM,u,n,u,x
Cc1cccc(NC(=O)/C(C#N)=C/c2ccccc2O)n1,0.601µM,3.55µM,3.98µM,16.4µM,x
O=C(NNC(=O)c1ccccc1OCc1ccccc1)c1ccccc1F,21µM,u,n,n,x
N#C/C(=C/c1ccc(N2CCOCC2)o1)c1ccc(Cl)cc1,8.5µM,3.5µM,2.8µM,u,u
CCN(CC)CCOC(=O)c1ccc(NC(=O)/C=C/c2cccs2)cc1,n,n,n,n,n
Cc1nn(C)c(C(=O)Nc2ccc(S(=O)(=O)NC34CC5CC(CC(C5)C3)C4)cc2)c1Br,n,1.41µM,1.58µM,n,1µM
CC(C)(C)c1ccc(N2C(=N)SCC2=O)cc1,n,n,n,n,x
